Results filed as inconclusive are left out. Some structures have more than one record in an assay (separate samples or runs), and their calls can disagree. Active and inactive are the calls of the source. Unless noted, calls follow the shape of the full dose curve.
Columns and labels:
[1] = Nuclear factor erythroid 2-related factor 2/antioxidant responsive element (Nrf2/ARE) small molecule agonists: qHTS cell viability counter screen in human keratinocytes (AID 1919968; active = well fitted curve in the direction sought with a large enough effect in the repeat runs; an effect the other way counts as inactive or inconclusive; also: nearly all actives have a fitted effect of over 55% in size)
Summary of the method: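 CellTiter-Fluor fluorescence, read 1 h after reagent, gave viability in the same wells as the ARE-luciferase assay. KeratinoSens cells (1,500/well) had 23 h compound exposure at 37 C/5% CO2 following 5 h plating.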

[2] = Nuclear factor erythroid 2-related factor 2/antioxidant responsive element (Nrf2/ARE) small molecule agonists: luciferase reporter gene qHTS assay in human keratinocytes (AID 1919969); also: nearly all actives have a fitted effect of over 35% in size; also: potency is read from the fitted curve at half-maximal effect
[3] = target: Gonadotropin-releasing hormone receptor (Homo sapiens) (UniProt P30968); experiment: Human gonadotropin-releasing hormone receptor (GnRHR) small molecule agonists, calcium flux assay in GnRHR-HEK293 cells (AID 1920063); also: nearly all actives have a fitted effect of over 35% in size
Gonadotropin-releasing hormone receptor (Homo sapiens), sequence (P30968 whole entry, looked up): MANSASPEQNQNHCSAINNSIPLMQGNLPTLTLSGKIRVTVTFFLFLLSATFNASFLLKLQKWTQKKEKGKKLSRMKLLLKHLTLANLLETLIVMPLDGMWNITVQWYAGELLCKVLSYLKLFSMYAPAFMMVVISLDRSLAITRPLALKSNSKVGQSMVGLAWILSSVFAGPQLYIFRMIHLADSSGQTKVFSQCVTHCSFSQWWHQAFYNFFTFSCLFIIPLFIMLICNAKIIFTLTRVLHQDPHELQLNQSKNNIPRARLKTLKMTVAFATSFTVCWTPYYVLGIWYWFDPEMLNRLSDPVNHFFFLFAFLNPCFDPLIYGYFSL
Summary of the method: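 Agonist mode: compounds at 15 concentrations, in triplicate, went onto calcium dye-loaded GnRHR-HEK293 cells. Intracellular calcium was then followed as 480/540 nm fluorescence at 1 s intervals over 3 min.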

[4] = target: KiSS-1 receptor (Homo sapiens) (UniProt Q969F8); experiment: Human kisspeptin (KISS1R) small molecule agonists, calcium flux assay in KISS1R-HEK293 cells (AID 1920064; active = well fitted curve in the direction sought with a large enough effect in the repeat runs; an effect the other way counts as inactive or inconclusive)
KiSS-1 receptor (Homo sapiens), sequence (Q969F8 whole entry, looked up): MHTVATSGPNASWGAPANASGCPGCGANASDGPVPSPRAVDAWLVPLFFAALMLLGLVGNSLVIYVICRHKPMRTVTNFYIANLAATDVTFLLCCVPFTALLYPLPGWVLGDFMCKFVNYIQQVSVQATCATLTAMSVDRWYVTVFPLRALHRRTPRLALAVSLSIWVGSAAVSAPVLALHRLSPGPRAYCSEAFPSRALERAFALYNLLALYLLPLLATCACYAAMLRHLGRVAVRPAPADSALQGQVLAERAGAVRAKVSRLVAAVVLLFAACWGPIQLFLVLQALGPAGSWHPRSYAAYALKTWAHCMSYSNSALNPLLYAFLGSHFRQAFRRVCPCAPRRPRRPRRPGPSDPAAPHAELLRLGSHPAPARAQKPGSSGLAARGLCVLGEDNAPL
Summary of the method: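 Agonist mode: intracellular calcium rise tracked at 1 s intervals over 3 min (480/540 nm) immediately after compound addition to dye-loaded KISS1R-HEK293 stable cells. Each compound tested at 15 concentrations in triplicate.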

[5] = G protein-coupled receptor (GPCR) small molecule agonists, calcium flux assay: HEK293 wild type cell line counter screen (AID 1920065)
Summary of the method: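 Calcium flux counter screen: compound added in agonist mode at 15 concentrations in triplicate to dye-loaded parental HEK293 cells. Fluorescence (480/540) read kinetically for 3 min; ATP served as positive control.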

[6] = p53 small molecule agonists, cell-based qHTS assay with human liver microsomes (AID 1963577);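 also: p53 response element beta-lactamase reporter cells with liver microsomes plus NADPH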
Summary of the method: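 Steps: plate p53RE-bla cells, incubate 5 h at 37 C; add compound in DMSO; add microsomes (0.5 mg/mL final) and NADPH (0.5 mg/mL final); incubate 16 h at 37 C; add LiveBLAzer, 2 h RT; read fluorescence.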

[7] = p53 small molecule agonists, cell-based qHTS assay with rat liver microsomes (AID 1963578)
Summary of the method: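 Metabolic activation is supplied by rat liver microsomes with NADPH (each 0.5 mg/mL final). p53RE-bla cells incubate with compound 16 h at 37 C; reporter activity is measured by LiveBLAzer fluorescence.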

[8] = p53 small molecule agonists, cell-based qHTS assay with human liver microsomes: qHTS cell viability counter screen (AID 1963579); also: nearly all actives have a fitted effect of over 45% in size
Summary of the method: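 After the 460/530 nm beta-lactamase read, CellTiter-Glo was added to the same wells and luminescence measured after 30 min at room temperature, giving viability of p53RE-bla cells treated 16 h with compounds plus microsomes and NADPH.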

[9] = p53 small molecule agonists, cell-based qHTS assay with rat liver microsomes: qHTS cell viability counter screen (AID 1963580); also: nearly all actives have a fitted effect of over 45% in size
Summary of the method: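 Rat liver microsome (0.5 mg/mL final) and NADPH (0.5 mg/mL final) co-incubation with compounds for 16 h at 37 C on HCT-116 p53RE-bla cells; cytotoxicity taken from intracellular ATP luminescence.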

[10] = p53 small molecule agonists, cell-based qHTS assay: qHTS cell viability counter screen (AID 1963581); also: nearly all actives have a fitted effect of over 45% in size
Summary of the method: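 Counter screen read by CellTiter-Glo luminescence (ATP content, 30 min at room temperature), run in the same wells as the beta-lactamase reporter read. HCT-116 p53RE-bla cells saw compounds for 16 h at 37 C.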

[11] = p53 small molecule agonists, cell-based qHTS assay (AID 1963582; active = well fitted activation curve with a large enough effect in the signal ratio in the repeat runs, not every such curve was filed as active; the % refers to the signal ratio)
Summary of the method: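 Read-out is beta-lactamase FRET fluorescence after 2 h at room temperature with LiveBLAzer B/G substrate. p53 response element-bla cells were treated 16 h at 37 C with compounds in DMSO, added 5 h after seeding.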

[12] = target: 5-hydroxytryptamine receptor 2A (Homo sapiens) (UniProt P28223); experiment: 5-hydroxytryptamine receptor 2A (HTR2A) small molecule antagonists, cell-based qHTS assay (AID 1963586); also: nearly all actives have a fitted effect of over 45% in size
5-hydroxytryptamine receptor 2A (Homo sapiens), sequence (P28223 whole entry, looked up): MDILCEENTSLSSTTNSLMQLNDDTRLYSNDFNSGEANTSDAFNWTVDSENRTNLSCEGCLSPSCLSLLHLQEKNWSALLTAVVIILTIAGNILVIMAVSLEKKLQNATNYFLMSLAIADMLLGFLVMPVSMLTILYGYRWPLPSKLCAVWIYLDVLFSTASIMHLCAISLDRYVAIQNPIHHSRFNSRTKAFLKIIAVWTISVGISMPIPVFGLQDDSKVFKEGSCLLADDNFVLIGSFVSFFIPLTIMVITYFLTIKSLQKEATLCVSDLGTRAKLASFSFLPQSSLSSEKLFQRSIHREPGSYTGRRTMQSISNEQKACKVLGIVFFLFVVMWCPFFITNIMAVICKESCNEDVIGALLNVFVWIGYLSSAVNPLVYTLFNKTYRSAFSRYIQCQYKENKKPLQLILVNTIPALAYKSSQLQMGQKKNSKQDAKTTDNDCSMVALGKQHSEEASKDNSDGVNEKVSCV
Summary of the method: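 CHO cells stably expressing human HTR2A were plated for 18 h at 37 C, then loaded with calcium dye for 1 h. Compounds were preincubated 5 min at room temperature before DOI (4 nM solution) was added. Kinetic fluorescence was read for 3 min.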

[13] = target: 5-hydroxytryptamine receptor 2A (Homo sapiens) (UniProt P28223); experiment: 5-hydroxytryptamine receptor 2A (HTR2A) small molecule agonists, cell-based qHTS assay (AID 1963587); also: nearly all actives have a fitted effect of over 30% in size
Summary of the method: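 Kinetic calcium-flux fluorescence (2 min, 1 sec intervals) after compound addition in agonist mode. HTR2A-CHO cells were cultured 18 h, then dye-loaded 1 h at 37 C.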

[14] = target: Muscarinic acetylcholine receptor M1 (Homo sapiens) (UniProt P11229); experiment: Cholinergic receptor muscarinic 1 (CHRM1) small molecule antagonists, cell-based qHTS assay (AID 1963588); also: nearly all actives have a fitted effect of over 40% in size
Muscarinic acetylcholine receptor M1 (Homo sapiens), sequence (P11229 whole entry, looked up): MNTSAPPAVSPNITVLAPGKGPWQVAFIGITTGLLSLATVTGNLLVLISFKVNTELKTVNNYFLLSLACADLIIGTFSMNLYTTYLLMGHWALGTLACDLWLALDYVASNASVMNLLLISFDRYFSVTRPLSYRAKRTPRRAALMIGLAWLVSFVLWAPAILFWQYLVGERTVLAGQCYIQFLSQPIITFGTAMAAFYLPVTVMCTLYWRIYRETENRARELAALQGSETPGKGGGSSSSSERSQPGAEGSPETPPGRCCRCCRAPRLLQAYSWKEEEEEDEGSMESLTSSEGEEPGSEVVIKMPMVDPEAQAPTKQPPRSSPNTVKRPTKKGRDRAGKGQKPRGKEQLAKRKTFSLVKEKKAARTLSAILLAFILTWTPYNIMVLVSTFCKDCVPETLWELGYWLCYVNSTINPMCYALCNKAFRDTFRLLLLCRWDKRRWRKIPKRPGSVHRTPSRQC
Summary of the method: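 Compounds were tested at 15 concentrations in three independent runs. Dye-loaded CHRM1-CHO cells were exposed 5 min at room temperature before stimulation by acetylcholine added at 50nM. Intracellular calcium was read kinetically on FDSS for 3 min.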

[15] = target: Muscarinic acetylcholine receptor M1 (Homo sapiens) (UniProt P11229); experiment: Cholinergic receptor muscarinic 1 (CHRM1) small molecule agonists, cell-based qHTS assay (AID 1963589); also: nearly all actives have a fitted effect of over 35% in size
Summary of the method: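 Agonist-mode calcium-flux screen: compounds at 15 concentrations, three independent runs, were pin-transferred onto dye-loaded human CHRM1-CHO cells. Fluorescence was then recorded kinetically every second over minutes.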

[16] = cAMP Responsive Elements (CRE) small molecule agonists, cell-based qHTS assay (AID 1963590)
Summary of the method: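 Agonist mode: compound added to CRE-bla HEK 293T cells (2,000/well, 18 h after plating) for 3 h at 37 C/5% CO2. Reporter activity detected via FRET beta-lactamase substrate, 2 h room-temperature loading.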

[17] = cAMP Responsive Elements (CRE) small molecule antagonists, cell-based qHTS assay (AID 1963591; active = well fitted inhibition curve with a large enough effect in the signal ratio in the repeat runs, not every such curve was filed as active; the % refers to the signal ratio)
Summary of the method: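 Antagonist mode: compounds are added alongside the adenylyl cyclase activator NKH477 (0.25 uM final) to CRE-bla HEK293T cells for 3 h. LiveBLAzer FRET substrate, 2 h at room temperature, reports bla expression.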

[18] = target: Beta-2 adrenergic receptor (Homo sapiens) (UniProt P07550); experiment: Adrenergic beta2 receptor (ADRB2) small molecule antagonists, cell-based qHTS assay (AID 1963592); also: series mostly up to about 92 µM; nearly all actives have a fitted effect of over 50% in size
Beta-2 adrenergic receptor (Homo sapiens), sequence (P07550 whole entry, looked up): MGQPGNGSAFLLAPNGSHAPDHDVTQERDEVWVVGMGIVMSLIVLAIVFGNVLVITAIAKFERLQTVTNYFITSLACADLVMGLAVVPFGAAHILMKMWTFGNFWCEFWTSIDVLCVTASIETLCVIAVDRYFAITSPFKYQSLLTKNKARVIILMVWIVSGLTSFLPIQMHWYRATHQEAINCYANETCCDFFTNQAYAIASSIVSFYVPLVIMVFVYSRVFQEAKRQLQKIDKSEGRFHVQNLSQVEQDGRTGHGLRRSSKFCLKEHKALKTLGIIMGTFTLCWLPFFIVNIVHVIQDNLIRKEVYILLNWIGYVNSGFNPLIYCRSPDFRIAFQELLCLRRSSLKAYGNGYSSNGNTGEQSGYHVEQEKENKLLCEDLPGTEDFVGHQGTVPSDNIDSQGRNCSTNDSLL
Summary of the method: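 Assay format: CHO-ADRB2 cells, 18-20hr seeding at 37C/5% CO2, then compound plus 1nM isoproterenol agonist mix for 0.5hr RT. Homogeneous time-resolved fluorescence cAMP detection after 1hr, expressed as 665/615 nm ratio.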

[19] = target: D(2) dopamine receptor (Homo sapiens) (UniProt P14416); experiment: Dopamine D2 receptor (DRD2) small molecule agonists, cell-based qHTS assay (AID 1963594); also: nearly all actives have a fitted effect of over 35% in size
D(2) dopamine receptor (Homo sapiens), sequence (P14416 whole entry, looked up): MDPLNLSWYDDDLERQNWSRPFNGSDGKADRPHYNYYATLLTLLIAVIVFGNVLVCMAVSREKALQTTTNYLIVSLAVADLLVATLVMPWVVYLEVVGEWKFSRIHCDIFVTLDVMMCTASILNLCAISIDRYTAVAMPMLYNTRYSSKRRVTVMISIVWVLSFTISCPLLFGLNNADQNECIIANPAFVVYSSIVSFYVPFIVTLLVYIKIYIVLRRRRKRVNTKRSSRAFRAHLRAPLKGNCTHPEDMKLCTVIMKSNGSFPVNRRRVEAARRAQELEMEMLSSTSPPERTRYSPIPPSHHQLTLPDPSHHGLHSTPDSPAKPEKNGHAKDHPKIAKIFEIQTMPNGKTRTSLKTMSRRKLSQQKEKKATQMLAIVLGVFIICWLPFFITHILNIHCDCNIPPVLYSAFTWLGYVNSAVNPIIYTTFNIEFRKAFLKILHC
Summary of the method: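 cAMP accumulation in DRD2-HEK293 cells measured by HTRF after 1 h detection; compounds added 10 min before NKH477 (200nM […]) forskolin-analogue stimulation, 30 min at room temperature, with Ro20-1724 present at 0.1 mM final.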

[20] = target: D(2) dopamine receptor (Homo sapiens) (UniProt P14416); experiment: Dopamine D2 receptor (DRD2) small molecule antagonists, cell-based qHTS assay (AID 1963595; active = well fitted inhibition curve with a large enough effect in the signal ratio in the repeat runs, with a control signal flat; the % refers to the signal ratio)
Summary of the method: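 Antagonist mode in DRD2-HEK293 cells: after compound addition with 0.1 mM Ro20-1724, cells received quinpirole (12 nM) and NKH477 (200 nM) for 30 min at room temperature; HTRF cAMP read after 1 h detection.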

Measured: Potency

CCCCCCC(C)O (centres undefined)
not listed: [20]
inactive: all other assays above

O=CCCCC=O
52.5 µM (active) and inactive: [2]
not listed: [20]
inactive: all other assays above

O=C(O)CCCCCCCCC(=O)O
not listed: [19] | [20]
inactive: all other assays above

CC(=O)C(C)C
inactive: all assays above

Nc1ccccc1[N+](=O)[O-]
inactive: all assays above

COC(C)COC(C)COC(C)CO (centres undefined)
inactive: all assays above

C=CC(C)(CCC=C(C)C)OC(C)=O (centres undefined)
inactive: all assays above

CC(=O)CC(=O)N(C)C
inactive: all assays above

CCCCCCCCCCCCCO
not listed: [20]
inactive: all other assays above

COc1ccc([C@@H]2CC(=O)c3c(O)cc(O[C@@H]4O[C@H](CO[C@@H]5O[C@@H](C)[C@H](O)[C@@H](O)[C@H]5O)[C@@H](O)[C@H](O)[C@H]4O)cc3O2)cc1OC
inactive: all assays above

C[Si](C)(C)N[Si](C)(C)C
inactive: all assays above

COCCOCCOCCO
inactive: all assays above

CN(C)CCCN
inactive: all assays above

C1N2CN3CN1CN(C2)C3
inactive: all assays above

CC(C)=CCO
not listed: [20]
inactive: all other assays above
